SMILES strings stand for the structures. Screen size: about 290,000 compounds; about 2,000 (0.69%) were called active. The sample holds actives, similar compounds and a random draw of the others, so the mix is not that of the screen. Unmarked numbers belong to inactive results. Cut-off read from the data, not from the text of the source: active = activity change below about -30%; inactive = the rest, inconclusive results apart.
% is set by controls: 0 for no effect and ±100 for the full control effect.

This test is described as follows: qHTS Assay for Inhibitors of Fructose-1,6-bisphosphate Aldolase from Giardia Lamblia: Coupling assay counterscreen. Particulars: coupling enzyme system counterscreen, AmpLite Red fluorescence; at 58.2 µM (top of the series). The text has this:
MLPCN Grant: MH085699-01 Assay Provider: Osnat Herzberg, University of Maryland NCGC Assay Overview: The objective of this project is to obtain compounds that inhibit Giardia lamblia growth. G. lamblia is a human pathogen which afflicts impoverished nations; it is the most common cause of outbreaks of diarrhea in the United States. During the course of our study of potential drug targets in Giardia, we have identified the Class II (Zn2+ functions in electrophilic catalysis) fructose-1,6-bisphosphate aldolase (FBPA) as an excellent candidate for drug targeting. FBPA is a key glycolytic pathway enzyme, essential for G. lamblia survival. The human FBPA belongs to the Class I aldolases, which have a different substrate binding site structure and a radically different catalytic mechanism (employing a lysine-Schiff base intermediate). Therefore, affinity-based or mechanism-based inhibitors of the Giardia FBPA are expected not to interfere with the catalytic function of the human FBPA. A glyceraldehyde-3-phosphate dehydrogenase/triose phosphate isomerase/NAD/arsenate coupled assay was adapted to the 1536-well HTP format for use in the primary screen. This was done by coupling it to a diaphorase/resazurin/resorufin reaction that can be monitored by fluorescence (excitation, 544 nm; emission, 590 nm). Compounds identified in this screen will be further evaluated by coupling the […]/triose phosphate isomerase/NADH assay to a phenazine methosulfate/tetranitroblue tetrazolium color reaction. False positives due to the dehydrogenases and diaphorase inhibition will be eliminated, and selectivity assay will triage inhibitors of mammalian triose phosphate isomerase and the Class I FBPA. G. lamblia FBPA inhibitors identified by the in vitro analyses will be examined for growth inhibition of Giardia trophozoites, and for cytotoxicity in human cells. This assay specifically addresses whether activity observed in the primary screen (AID 2451) is related to inhibition of the coupling assay used, as opposed to inhibition of aldolase. Actives in this assay are considered inconclusive for activity against aldolase.
NCGC Assay Protocol: Step,Parameter,Value,Description 1,Coupling enzyme reagent,2 uL,glyceraldehyde-3-phosphate 2,Compound,23 nL,3.68 nM-57.5 uM final concentration 3,Time,10 min,RT Incubation 4,Substrate/detection Reagent,2 uL,Substrate + enzyme coupling system + AmpLite Red kit 5,Time,20 min,RT Incubation 6,Detector,525 nm/598 nm (Fluorescence),ViewLux Fluorescence Read (Read 1) Notes: 1,Medium-binding black solid-bottom Kalypsys plates. FRD or Kalypsys dispenser. 2,Compound Library (10 mM ,1:5 dilution). Pin-transferred for a [final] range of 3.68 nM-57.5 uM. 3,RT incubation 4,FRD or Kalypsys dispenser, 2 uL of reaction mixture. Bottle kept at 4C and covered in foil to protect from light. 5,RT incubation 6,ViewLux Protocol 1194; Excitation filter wheel A (525/20 Pol; BODIPY TMR FP), Emission filter wheel B (598/25 S; BODIPY TMR FP S). Keywords: Fructose-bisphosphate aldolase, FBPA , Giardia lamblia , Giardia, HTS, Inhibitors
For orientation: Quantitative high-throughput screening tests each substance at several concentrations.
As to `CC(C)CC[n+]1ccn(C2=C([O-])c3ccccc3C(=O)/C2=N\S(=O)(=O)c2ccccc2)c1`, the activity change, negative = inhibition was -54.9% (active).
For the compound `O=C1C2C3C=CC(C3)C2C(=O)N1c1ccc(-c2nc3ccccc3c(=O)o2)cc1` (stereo not given), the activity change, negative = inhibition is -9.8%.
Regarding `O=C(CN1C(=O)c2ccccc2C1=O)NCc1ccc(C(=O)O)cc1`, the activity change, negative = inhibition was 0.209%.
For `COC(=O)N/N=C/c1cn(CCCOc2ccc(C)cc2)c2ccccc12`, the activity change, negative = inhibition was -8.57%.
For `CCOc1ccc(CCNC(=O)Nc2ccccc2)cc1OCC`, the activity change, negative = inhibition was 1.61%.
Next, `Cc1ccccc1-n1nc(C)c2cc(C(=O)NC3CC3)sc21`: 5.2%; `Cc1cc(C)cc(C#CC2C=CC(Oc3ccc(C4CCCC4)cc3)C(CO)O2)c1` (stereo not given): -0.466%; `CC(C)Oc1c(Br)cc(Br)cc1/C=N/NC(N)=S`: -0.43%.
With `NCCCNCCCCN(CCCN)/[N+]([O-])=N/O`, the activity change, negative = inhibition was 1%.
In the case of `O=C(CN1C(=O)COc2ccccc21)Nc1ccc(F)cc1` it was -7.46%; in that of `CCCc1c(C(=O)Nc2ccc(F)cc2)cnn1-c1ccccc1`, -6.8%; in that of `CCn1c(CNc2ccc(OC)cc2)nnc1SCC(=O)c1ccc(OC)cc1`, -36.8% (active).
Regarding `O=C(O)CCC(=O)NCc1ccc(C(=O)O)cc1`, the activity change, negative = inhibition is 3.84%.
In the case of `CN(NS(=O)(=O)c1cccs1)c1ncc(C(F)(F)F)cc1Cl`, the activity change, negative = inhibition is 1.61%.
In the case of `CC(C)CNC(=S)NC(=O)c1ccc(Cl)cc1`, the activity change, negative = inhibition was -5.21%.
In the case of `CC1(OC(=O)C2CCCC2)C(=O)C=C2C=C(c3ccc(C#N)cc3)OC=C2C1=O` (stereo not given) it was -0.443%; in that of `CC(=O)OCC(NC(=O)C(Cc1ccccc1)NC(=O)OC(C)(C)C)C1OC(n2ccc(=O)[nH]c2=O)C(OC(C)=O)C1OC(C)=O` (stereo not given), 0.391%; in that of `CC(=O)Nn1cc2c(=O)n(C)c(=O)n(C)c2c1`, -0.0563%.
Next, `COc1ccc2c(c1)C(=C(C#N)C#N)C(=O)N2CCc1ccccc1`: -35.5% (active).
In the case of `CCOC(=O)c1c(C)[nH]c(C)c1S(=O)(=O)N(C)CC(=O)Nc1ccccc1C`, the activity change, negative = inhibition was 0.829%.
As to `N#Cc1c(N)sc2c1CCN(C(=O)OCc1ccccc1)C2`, the activity change, negative = inhibition was -39.2% (active).
In the case of `C=CCn1c(CNC(=O)c2ccco2)nnc1SCC(=O)c1ccc(OC)cc1` it was 1.42%; in that of `COCCCNc1nc2ccccc2nc1NS(=O)(=O)c1ccc(F)cc1`, 3.51%.
Turning to `Cc1cc(C(=O)N/N=C/c2ccccn2)c2ccccc2n1`, the activity change, negative = inhibition was 0.262%.
Turning to `c1coc(-c2nc3nc4ccccc4n3nc2-c2ccco2)c1`, the activity change, negative = inhibition was -45.8% (active).

The values above are taken from PubChem BioAssay AID2472 (National Center for Advancing Translational Sciences (NCATS), 2010).
